Results reported in paper PMC4336329 (PLoS ONE, 2015).
Out of some 310,000 compounds screened, about 14,000 (4.5%) showed an effect of 50% or more. Effects have a minus sign here. The list comes from a sample in which strong results are over-represented; it also holds similar structures and randomly drawn compounds.

molecular target: human ether-à-go-go-related gene (hERG) potassium channel (human, UniProt Q12809); test: primary screen, population patch clamp on CHO cells stably expressing hERG; higher = less effect of the substance
Sequence (Q12809 whole entry, looked up): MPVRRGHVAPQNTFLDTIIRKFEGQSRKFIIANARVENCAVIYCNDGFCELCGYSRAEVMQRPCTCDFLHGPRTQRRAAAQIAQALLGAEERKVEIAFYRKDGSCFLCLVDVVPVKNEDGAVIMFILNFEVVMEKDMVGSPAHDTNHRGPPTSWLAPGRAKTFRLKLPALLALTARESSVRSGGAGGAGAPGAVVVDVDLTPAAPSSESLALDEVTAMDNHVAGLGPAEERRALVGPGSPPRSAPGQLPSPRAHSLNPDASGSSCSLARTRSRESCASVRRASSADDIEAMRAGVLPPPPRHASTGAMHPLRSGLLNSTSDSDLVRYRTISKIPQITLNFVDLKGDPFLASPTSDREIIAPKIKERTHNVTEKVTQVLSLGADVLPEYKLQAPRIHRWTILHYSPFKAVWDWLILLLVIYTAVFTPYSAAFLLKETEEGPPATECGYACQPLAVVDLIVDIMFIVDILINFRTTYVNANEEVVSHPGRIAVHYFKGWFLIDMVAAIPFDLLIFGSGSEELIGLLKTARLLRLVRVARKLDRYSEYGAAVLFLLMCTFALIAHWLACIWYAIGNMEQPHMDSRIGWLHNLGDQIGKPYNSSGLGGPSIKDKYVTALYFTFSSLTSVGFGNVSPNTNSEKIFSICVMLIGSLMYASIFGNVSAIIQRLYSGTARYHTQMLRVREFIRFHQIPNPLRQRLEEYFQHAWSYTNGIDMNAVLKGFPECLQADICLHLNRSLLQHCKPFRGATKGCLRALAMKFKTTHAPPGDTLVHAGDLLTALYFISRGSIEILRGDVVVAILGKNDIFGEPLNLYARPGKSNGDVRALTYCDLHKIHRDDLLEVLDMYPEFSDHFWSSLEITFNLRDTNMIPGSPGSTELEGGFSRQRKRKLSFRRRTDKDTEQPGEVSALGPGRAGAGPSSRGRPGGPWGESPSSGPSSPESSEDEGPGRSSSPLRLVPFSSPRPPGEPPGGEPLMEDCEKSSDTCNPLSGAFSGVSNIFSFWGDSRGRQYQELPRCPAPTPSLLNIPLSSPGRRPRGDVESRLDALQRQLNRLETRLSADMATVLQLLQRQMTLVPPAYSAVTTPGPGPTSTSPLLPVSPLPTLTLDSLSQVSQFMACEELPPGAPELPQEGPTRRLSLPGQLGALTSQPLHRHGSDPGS
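Also: peak tail current of the secondary pulse compared with the same well before compound.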

| SMILES | hERG current change (%, negative = inhibition) at 10uM [%] |
| --- | --- |
| COc1ccc(N2C(=O)C(CN3CCN(C)CC3)C2c2ccccc2)cc1 (stereo not drawn) | -16 |
| COC(=O)c1cc(C(=O)OC)n(Cc2ccc(F)cc2)n1 | -12.9 |
| CCN(CC)c1ccc(CNc2nc3ccccc3n2CCN2CCCCC2)cc1 | -74.5 |
| CCS(=O)(=O)c1ccc(-c2cccc(NC(=O)COc3ccccc3)c2)nn1 | 6.57 |
| CCN1CCN(Cc2ccc(NC(=O)Nc3ccccc3Cl)cc2)CC1 | -22.8 |
| Cc1cccc(N(C(=O)c2csnn2)C(C(=O)NCc2ccccc2)c2ccc(C)o2)c1 (stereo not drawn) | -54.6 |
| O=C(NCCCN1CCOCC1)c1ccc(Sc2ccccc2Cl)c([N+](=O)[O-])c1 | -22.7 |
| Cc1cc(C)cc(NC(=O)CCCSc2nc3ccccc3[nH]2)c1 | -2.7 |
| COc1cccc2c1-c1c(C(=O)O)cccc1C2=O | 15.7 |
| Cc1ccc(N2CCN(CC(O)COc3cccc(C)c3)CC2)cc1 (stereo not drawn) | -55.1 |
| Cc1ccc(NC(=O)CN(C)C(=O)c2nn(C)c(=O)c3ccccc23)cc1 | -35.7 |
| COc1cc(OC)cc(C(=O)NNC(=O)c2ccc(-n3cncn3)c([N+](=O)[O-])c2)c1 | 5.46 |
| O=C(NCCCn1ccnc1)c1ccc(-c2ccccc2)cc1 | -21.6 |
| CCc1ccc(S(=O)(=O)NCc2cn3ccccc3n2)s1 | -11 |
| COc1ccc(-n2c(C)cc(C)c(C(C)=O)c2=S)cc1 | -2.39 |
| CC(=O)c1ccc(/C=C/c2nc3ccccc3n2C)o1 | -5.96 |
| CCC1CCCCN1CCCNC(=O)c1ccc2nc(N3CCCCC3)sc2c1 (stereo not drawn) | -34 |
| O=c1cc(CSc2nc(NCc3ccccc3)c3ccccc3n2)nc2ccc(Cl)cn12 | -59.3 |
| O=C(O)C(=O)O.O=C(c1cccs1)N1CCN(CCCc2ccccc2)CC1 | -64.5 |
| Cc1ccc(NC(=O)C(=O)NCc2ccc(/C=N/NC(=O)c3c(C)nc4ccccn34)o2)cc1 | 1.37 |
| CCCCc1nc(Cl)c(C#N)c2c1CCCC2 | -14.7 |
| CC(C)CCNC(=O)C1CCCN(S(=O)(=O)c2ccc(F)cc2)C1 (stereo not drawn) | 6.85 |
| CC(C)C(=O)OCC(=O)Nc1ccc(N=Nc2ccccc2)cc1 | 4.2 |
| CCNCCNc1ccc(Cl)cc1[N+](=O)[O-].Cl | -20.3 |

| SMILES | hERG current change (%, negative = inhibition) at 10uM [%] |
| --- | --- |
| CCOC(=O)c1sc2nc(C)nc(NCc3ccc(Cl)cc3)c2c1C | -80.6 |
| Cn1c(O)c(C=NCCN2CCN(C(=O)Nc3ccccc3)CC2)c(=O)n(C)c1=O | 13.1 |
| O=C(CN1C(=O)CSCC1=O)Nc1ccc2c(c1)OCO2 | 16.2 |
| COc1ccc(/C=C/C(=O)NC2CCN(Cc3ccccc3)CC2)cc1OC | -29 |
| COc1ccccc1NC(=S)NC(NC(=O)CC(C)C)C(Cl)(Cl)Cl (stereo not drawn) | 22.2 |
| COc1ccc(N(Cc2cc3cc(OC)ccc3[nH]c2=O)S(=O)(=O)c2ccc(NC(C)=O)cc2)cc1 | 5.64 |
| CCCCN(C)C(=O)c1cn(CC)c2nc(C)ccc2c1=O | -3.49 |
| COc1cc2c(cc1OC)CN(Cc1ccc(OC)c(C)c1OC)CC2 | -43.6 |
| NC(=O)c1oc2ccc(Cl)cc2c1NC(=O)CN1CCOCC1 | -9.08 |
| Cc1cc(=O)oc2cc(NC(=O)c3ccccc3Cl)ccc12 | 28 |
| CCCc1[nH]nc2c1C(c1ccc(O)c(OC)c1)C(C#N)=C(N)O2 (stereo not drawn) | -31.9 |
| CC(C)C(NS(=O)(=O)/C=C/c1ccccc1)C(=O)NCc1ccc(F)cc1 (stereo not drawn) | 25.3 |
| Oc1ccc(C[C@@H]2CNCCN2CCc2cccc3ccccc23)cc1 | -64.5 |
| O=C(CCCC(=O)c1ccc(F)cc1)c1ccc(F)cc1 | -25.8 |
| Cc1cc(C)cc(NC(=O)C2CCN(C(=O)[C@@H]3Cc4ccccc4CN3)CC2)c1 | -67.7 |
| Cc1ccccc1CSc1nnc(-c2ccco2)n1Cc1ccco1 | -75.4 |
| CCOc1ccc(S(=O)(=O)N2CCCCC2)cc1NC(=O)CN1C(=O)NC(C)(c2ccccc2)C1=O (stereo not drawn) | -35.5 |
| CCCCNC(=O)O[C@H]1C[C@@H]2CCN3C(=O)CCC[C@H]([C@H]1CC)[C@H]23 | -8.19 |
| COc1ccc(CNCCc2ccc([N+](=O)[O-])cc2)c(OC)c1OC.O=C(O)C(=O)O | -68.9 |
| O=C(Nc1ccc(N2CCOCC2)nc1)c1ccc(Cl)cc1 | -11.5 |
| CC(=O)C(Sc1nnnn1-c1ccc(O)cc1)c1ccccc1 (stereo not drawn) | -14.3 |
| CCCCCCCN1C(N(C)C)=NC[C@@H]1Cc1ccccc1 | -80.1 |
| CCCNC(=O)c1ccc(C)c(NC(=O)C2=C(C)OCCS2)c1 | 3.06 |
| CCC(CC)C(=O)NCCc1ccc(OC)cc1 | 17.8 |

| SMILES | hERG current change (%, negative = inhibition) at 10uM [%] |
| --- | --- |
| Cc1cc(N2CCN(C)CC2)nc2ccc(NC(=O)c3ccc(Br)o3)cc12 | -77.4 |
| Cc1ccc(S(=O)(=O)N(C)CC(=O)N2CCCc3ccccc32)cc1 | -16.1 |
| Cc1ccc(C)c(C(=O)CN2C(=O)NC3(CCC(C)CC3)C2=O)c1 (stereo not drawn) | -18.3 |
| CC(=O)N(CCCN1CCOCC1)Cc1ccncc1.Cl | 16.4 |
| COc1ccc(C[C@H]2CN3C(=NC[C@@H]3C)N2CCNC(=O)CCC2CCCCC2)cc1 | -69 |
| COc1ccc(CCn2c(=N)c(C(=O)NC3CCCC3)cc3c(=O)n4ccccc4nc32)cc1OC | -79.2 |
| O=c1c2ccccc2nc(-c2ccoc2)n1CCc1ccccc1 | -3.87 |
| Cc1nn(Cc2ccc(Cl)cc2)c(Cl)c1/C=N/NC(=O)c1cccnc1 | -45.2 |
| COc1ccc(C(C)C)cc1S(=O)(=O)N1CCC(C(=O)NCc2cccnc2)CC1 | -5.48 |
| O=C(Nc1ccc(-c2nnc3n2CCCCC3)cc1)c1cc2ccccc2o1 | -71.8 |
| COc1ccc2nc(C)cc(SCC(=O)N/N=C/c3c(OC)ccc4ccccc34)c2c1 | 12.8 |
| Cc1cccc(C(=O)NCC(=O)NC(C)CCc2ccccc2)c1 (stereo not drawn) | -0.165 |
| CCN(CC)CCCNC(=O)c1ccc(CS(=O)(=O)c2ccccc2OC)o1 | 16.3 |
| CCc1ccc(OCC(=O)NNC(=O)c2nn(CC)c(=O)c3ccccc23)cc1 | -57.9 |
| COc1ccc(S(=O)(=O)Cc2ccc(C(=O)NCCc3ccc(S(N)(=O)=O)cc3)o2)cc1 | 10.1 |
| COc1ccc(C(=O)C2CN(C)CC2C(=O)c2ccc(OC)cc2)cc1 (stereo not drawn) | -57.9 |
| O=C(O)c1ccccc1OCCOc1ccccc1 | 3.63 |
| O=C(Nc1cccc(C(=O)O)c1)/C(=C\c1ccc2c(c1)OCO2)NC(=O)c1ccc(Br)cc1 | 17.9 |
| CC1(C)NC(=O)N(CC(=O)N2CCCC(C(F)(F)F)C2)C1=O (stereo not drawn) | 10.4 |
| O=C1CC(N2CCC(n3c(=O)[nH]c4ccccc43)CC2)C(=O)N1c1ccc(F)cc1 (stereo not drawn) | -7.5 |
| O=C(CO/N=C/c1c(Cl)cccc1Cl)NNC(=O)c1ccc(Cl)cc1 | 8.46 |
| CCCn1nc(C(=O)NC2CC2)c2ccccc2c1=O | -19.8 |
| O=C(Nc1nnc(-c2ccc3c(c2)CCCC3)o1)C1CCCCC1 | 4.3 |
| CCCc1ccc(C(=O)N2CCN(c3ccccc3OCC)CC2)cc1 | -56.3 |

| SMILES | hERG current change (%, negative = inhibition) at 10uM [%] |
| --- | --- |
| CC1(C)Cc2c(cnn2-c2ccc(F)cc2)C(NC(=O)Cn2cncn2)C1 (stereo not drawn) | 7.61 |
| CCOC(=O)N1CCC(NS(=O)(=O)c2cc3c(cc2C)NC(=O)CO3)CC1 | -7.84 |
| O=C(NC1CCSc2ccccc21)c1cccc([N+](=O)[O-])c1 (stereo not drawn) | -21.1 |
| O=C(NC1CCN(C(=O)Nc2ccccc2Cl)CC1)c1ccccc1 | 4.22 |
| CCOc1ccc(C(=O)Nn2cnnc2)cc1OCC | -70.4 |
| COc1ccc(Cn2c(-c3ccco3)nc3oc4cc(OC)ccc4c(=O)c3c2=O)cc1 | -31.4 |
| COc1ccc(CNC(=O)CCn2nc(C)c3c(C)n(-c4ccccc4)nc3c2=O)c(OC)c1 | 11.8 |
| COc1ccc(C(C#N)c2ccc(Cl)nn2)cc1 (stereo not drawn) | -2.07 |
| COC(=O)C1=C(C)N(Cc2ccccc2)C(=NCCCCO)N[C@H]1CCc1ccccc1 | -43.3 |
| CC1(C)Cc2c(cnn2-c2ccccc2)C(NC(=O)CCCn2cncn2)C1 (stereo not drawn) | -1.88 |
| COc1cccc(C(=O)NC2CC3CCCC(C2)N3CC(=O)Nc2ccccc2C(F)(F)F)c1 (stereo not drawn) | 15.8 |
| CC1CCN(c2nc3ccc(C(=O)NCCCN4CCCCC4C)cc3s2)CC1 (stereo not drawn) | -59 |
| COCCn1c(SCC(=O)Nc2ccc(F)cc2F)nc2c([nH]c3ccccc32)c1=O | 8.08 |
| COc1ccccc1-n1ccnc1SCC(=O)NC(C)(C)C | 13.3 |
| CC(=O)c1c(C)[nH]c(C(=O)CSc2nnc(-c3cccs3)n2Cc2ccccc2)c1C | -25.6 |
| CC(C)OCC(O)CN1CCNCC1.Cl (stereo not drawn) | 11.6 |
| CN(CC1CCCN(CCc2ccc(Cl)cc2)C1)C(=O)CC(F)(F)F (stereo not drawn) | -60.5 |
| CC(=O)Oc1ccccc1N1C(=O)c2ccc(C(=O)O)cc2C1=O | 11.3 |
| CCCCCCNCc1ccc(Br)cc1.Cl | -61.7 |
| O=C(N/N=C/c1cc([N+](=O)[O-])ccc1O)Nc1ccccc1 | 18.2 |
| Cc1cc(C)c(C(N)=O)c(Nc2ccc3c(c2)OCCO3)n1 | 0.162 |
| CCOC(=O)C1C(=O)NC(SCC(=O)Nc2nccs2)=C(C#N)C1c1ccccc1OCC (stereo not drawn) | 13.7 |
| CC(C)OC(=O)c1ccc(OC(=O)c2cccnc2)cc1 | 12.5 |
| Cc1cc(-c2cc(-c3ccc(Cl)cc3)nc(N)c2C#N)co1 | -1.55 |
